For three compounds, Potency, outcome and activation results are on record in PubChem BioAssay (NCATS).

In test [1] the target is DNA repair nuclease/redox regulator APEX1 (Homo sapiens) (UniProt P27695). The experiment in a line: qHTS Validation Assay for Inhibitors of the Human Apurinic/apyrimidinic Endonuclease 1 (APE1) (AID 1705;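 note: TAMRA fluorescence gain over two minutes as APE1 cuts a quenched THF abasic duplex; series mostly up to about 57 µM; % is set by controls: 0 for no effect and ±100 for the full control effect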). The gist of the method: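 qHTS, 1536-well. APE1 + cpd 15 min RT → 50 nM TAMRA/BHQ-2 THF-abasic dsDNA substrate → kinetic fluorescence, 3 reads/60 s; delta(read3−read1) = reaction progress. No-enzyme buffer = negative control.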

Test [2] in a line: Counterscreen for APE1 Inhibitors: Fluorescent Dye Displacement Validation Assay (AID 1707).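 Note: plate controls were ThO with dsDNA and no compound for no effect and ThO without dsDNA for full effect.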 The procedure, abridged:
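Counterscreen flags promiscuous DNA binders: compounds displacing ThO from duplex DNA (abasic THF site, 50 nM) reduce 540 nm emission (480 nm excitation). ThO 250 nM final; Tris-HCl pH 7.5 with NaCl, MgCl2 and Tween-20.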

Test [3] concerns the target Endonuclease 4 (Escherichia coli (strain K12)) (UniProt P0A6C1). Kind of test: Counterscreen for APE1 Inhibitors: qHTS Validation Assay for Inhibitors of Endonuclease IV (AID 1708). Note: % is set by controls: 0 for no effect and ±100 for the full control effect. The procedure, abridged:
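Incision of a double-stranded 50 nM TAMRA/BHQ-2 abasic substrate was followed kinetically (525/598 nm, reads every 60 s) after 15 min enzyme–compound preincubation with 2 nM EndoIV in pH 7.5 Tris buffer with MgCl2, DTT and Tween-20; concentration-response format.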

A short description of test [4]: qHTS for differential inhibitors of proliferation of Plasmodium falciparum line GB4 (AID 1816).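 Note: potency is the fitted concentration of half-maximal effect; parasite growth measured after 72 h incubation.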 The conditions noted are these: Potency: Plasmodium falciparum GB4 proliferation inhibition. For orientation: In qHTS, concentration-response curves come from the screen itself.
Test [5] can be described thus: qHTS for differential inhibitors of proliferation of Plasmodium falciparum line 3D7 (AID 1876). Note: potency is the fitted concentration of half-maximal effect.
Test [6] is described as follows: qHTS for differential inhibitors of proliferation of Plasmodium falciparum line W2 (AID 1883).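 Note: parasites grown with compound for 72 h before lysis and staining.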 Note: potency is the fitted concentration of half-maximal effect. The conditions noted are these: Potency: Plasmodium falciparum W2 proliferation inhibition.
The target of test [7] is ATP-dependent DNA helicase Q1 (Homo sapiens) (UniProt P46063). The experiment in a line: qHTS Validation Assay for Inhibitors of RecQ-Like Dna Helicase 1 (RECQ1) (AID 2353).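 Note: plate controls were DMSO vehicle for no effect and enzyme-free control for full effect.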 The gist of the method: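 RECQ1T1 50 nM; forked duplex (20 bp + 30-nt ss tails) 200 nM, ATP 2 mM final; pH 8.0, 2 mM MgCl2, 2.5 ug/ml poly(dI-dC); 15 min compound preincubation; discontinuous kinetic read over 2 h at RT.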

Test [8] deals with RecQ-like DNA helicase BLM (Homo sapiens) (UniProt P54132). Kind of test: qHTS Validation Assay for Inhibitors of Bloom's syndrome helicase (BLM) (AID 2364). Note: potency is the fitted concentration of half-maximal effect. The procedure, abridged:
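Forked 20-bp duplex substrate (200 nM, TAMRA/BHQ-2) plus 2 mM ATP added after 15 min compound preincubation with 50 nM enzyme, pH 8.0, poly(dI-dC) 2.5 ug/ml. Strand separation followed by fluorescence (525/598 nm) over 2 h, normalized to enzyme-free and DMSO controls.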

Test [9] can be described thus: Validation screen for small molecules that induce DNA re-replication in MCF 10A normal breast cells (AID 463097). Note: 0% is about no effect; nearly all actives have a fitted effect of over 60% in size. The gist of the method: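 Image-based qHTS: normal breast cells are incubated with compound for 48 hr, stained with Hoechst, and scanned for total nuclear fluorescence. Compounds raising the fraction of nuclei with elevated DNA content count as re-replication inducers.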

Test [10] deals with M-phase phosphoprotein 8 (Homo sapiens) (UniProt Q99549). Kind of test: qHTS Validation Assay for Inhibitors for MPP8 Chromodomain Interactions with Methylated Histone Tails (AID 488949). Note: nearly all actives have a fitted effect of over 55% in size. Note: potency is the fitted concentration of half-maximal effect. The procedure, abridged:
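50 nM MPP8 + 50 nM b-H3K9me3 peptide, PBS pH 7.4/0.01% Tween-20, 30 min RT; + cpd 30 min RT; + AlphaScreen donor/Ni-chelate acceptor beads 10 ug/mL final, 30 min dark; luminescence read.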

The target of test [11] is Transient receptor potential cation channel subfamily V member 1 (Homo sapiens) (UniProt Q8NER1). Kind of test: HTS Assay for Compounds that Act as Enhancers of the Vanilloid Receptor 1 (AID 488979). Note: 0% is about no effect. The gist of the method: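 Calcium influx kinetics via Fluo-8 (480/520 nm) in TRPV1-expressing cells, 2000/well cultured overnight at 35.5C. Compound-alone read 3 min (agonist phase), followed by EC20 capsaicin challenge for 2 min (enhancer phase).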

In test [12] the target is Thyrotropin receptor (Homo sapiens) (UniProt P16473). Kind of test: qHTS Assay for Antagonists of the Thyroid Stimulating Hormone Receptor (AID 488980). Note: series mostly up to about 58 µM; 0% is about no effect. The gist of the method:
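Readout is cAMP by HTRF competition between cellular cAMP and cAMP-d2 for a cryptate-labelled antibody. Antagonism was assessed in TSHR-transfected HEK293 cells stimulated with 4 nM TSH (EC80, final) in the presence of RO 20-1724.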

Test [13] concerns the target Thyrotropin-releasing hormone receptor (Homo sapiens) (UniProt P34981). The experiment in a line: qHTS for Small Molecule Agonists and Allosteric Enhancers of Human TRH Receptor: Validation Screen for Agonists (AID 493127;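 active = calcium activation more than 3 SD above the typical response in the agonist read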;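 note: intracellular calcium rise by fluo-8 fluorescence before TRH EC20 addition; 0% is about no effect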). The conditions noted are these: TRH receptor agonist cell assay; at 2 µM; active compounds read high. The gist of the method:
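Compounds are added by online pintool to dye-loaded TRHR cells while fluorescence is recorded every second. A rise in calcium signal during the agonist read marks activation; a later 10 nM TRH addition (EC20) serves the separate enhancer mode.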

The target in test [14] is Galactokinase (Homo sapiens) (UniProt P51570). Kind of test: qHTS Validation Assay for Inhibitors of Human Galactokinase (GALK) (AID 493189). Note: 0% is about no effect. The gist of the method: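 5 nM GALK / 100 uM galactose / 35 uM ATP, 20 mM HEPES pH8.0, 5 mM MgCl2, 60 mM NaCl, 1 mM DTT, 0.01% BSA (final). RT 1 h; Kinase-Glo Plus luminescence.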
Test [15] addresses Rap guanine nucleotide exchange factor 3 (Homo sapiens) (UniProt O95398). The experiment in a line: Counterscreen qHTS for antagonist of cAMP-regulated guanine nucleotide exchange factor 3 (EPAC1) (AID 1645888).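 Note: fluorescence loss as bound BODIPY-GDP is released from Rap1B; % of control where 0% means no effect.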 The procedure, abridged:
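Rap1B-BODIPY-GDP 250 nM + GDP 50 uM; cpds 7-pt, final 9.74 nM–152 uM (activator mode) or from 7.32 nM upwards (inhibitor mode); RT; FI 480/540 nm at 5 and 30 min, then ± cAMP, reread.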
Background: A counterscreen serves to expose hits that act by an unwanted route or on another target.

Test [16] can be described thus: qHTS for differential inhibitors of proliferation of Plasmodium falciparum line 7G8 (AID 1815).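 Note: parasite growth measured after three days of incubation; plate controls were vehicle wells for no effect and reference inhibitor wells for full effect.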
The nature of test [17]: qHTS for differential inhibitors of proliferation of Plasmodium falciparum line D10 (AID 1877).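 Note: parasites grown with compound for 72 h before DNA staining; plate controls were vehicle wells for no effect and reference inhibitor wells for full effect.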
A short description of test [18]: qHTS for differential inhibitors of proliferation of Plasmodium falciparum line Dd2 (AID 1882).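 Note: series mostly up to about 29 µM; plate controls were DMSO vehicle for no effect and 0.29 µM artemisinin for full effect; nearly all actives have a fitted effect of over 65% in size.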 The conditions noted are these: Potency: Plasmodium falciparum Dd2 proliferation inhibition. The procedure, abridged:
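SYBR Green DNA fluorescence (ex 485, em 535 nm) after overnight lysis quantifies parasite growth; compound exposure lasted 72 h at 37 C on infected red cells at 2.5% hematocrit, 0.3% parasitemia (final). Artemisinin 0.29 uM and vehicle wells define normalization.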

Test [19] in a line: qHTS for differential inhibitors of proliferation of Plasmodium falciparum line HB3 (AID 1886).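 Note: parasites grown with compound for 72 h before SYBR Green readout; plate controls were vehicle for no effect and reference inhibitor for full effect.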 The conditions noted are these: Potency: Plasmodium falciparum HB3 proliferation inhibition.
The target of test [20] is Ferritin light chain (Equus caballus) (UniProt P02791). The experiment in a line: qHTS Validation Assay for Identification of Novel General Anesthetics (AID 2323). Note: series mostly up to about 77 µM; % is set by controls: 0 for no effect and ±100 for the full control effect. The procedure, abridged: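 Fluorescence at 535 nm (excitation 380 nm) reported loss of 1-AMA binding to horse-spleen apoferritin (10 uM) in PBS with 50% saturated 1-aminoanthracene, after 10 min room-temperature incubation with compound; values from Hill fits of normalized response.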

Test [21] is described as follows: Quantitative high throughput screen for delayed death inhibitors of the malarial parasite plastid, 96 hour incubation (AID 488745).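 Note: luciferase-expressing P. falciparum in erythrocytes at 2% hematocrit and 0.1% parasitemia; series mostly up to about 29 µM; % is set by controls: 0 for no effect and ±100 for the full control effect; nearly all actives have a fitted effect of over 70% in size.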 The gist of the method:
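Readout is firefly luciferase luminescence from an integrated reporter in P. falciparum; lower signal marks inhibited growth. Cultures at 2% hematocrit and 0.1% parasitemia were treated with compound across two generations (96 h, 37 C, 5% CO2).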

The nature of test [22]: Quantitative high throughput screen for delayed death inhibitors of the malarial parasite plastid, 48 hour incubation (AID 488752). Note: % is set by controls: 0 for no effect and ±100 for the full control effect; nearly all actives have a fitted effect of over 65% in size. The procedure, abridged:
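First, compound was pinned into RPMI 1640 medium containing 0.5% Albumax. Next, reporter-parasite-infected erythrocytes were added to 2% hematocrit and 0.1% parasitemia. After 48 h at 37 C under 5% CO2, luciferase detection reagent was added and luminescence read.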

A short description of test [23]: Validation screen for small molecules that induce DNA re-replication in SW480 colon adenocarcinoma cells (AID 504364). Note: 0% is about no effect. The procedure, abridged: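 Image-based qHTS: compounds were incubated with SW480 cells for 48 hr, nuclei stained with Hoechst, and per-nucleus fluorescence intensity scanned to flag cells with excess DNA content.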
In test [24] the target is Voltage-gated inwardly rectifying potassium channel KCNH2 (Homo sapiens) (UniProt Q12809). The experiment in a line: qHTS Assay for Small Molecule Inhibitors of the Human hERG Channel Activity (AID 588834).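 Note: top concentration of the series differs between compounds; % is set by controls: 0 for no effect and ±100 for the full control effect; lower thallium flux fluorescence means stronger hERG block; nearly all actives have a fitted effect of over 50% in size.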 The gist of the method: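 Step 1: BacMam hERG transduction of U2OS, 4 hrs RT. Step 2: overnight 37 °C, plate 2000 cells/well, 4 hr. Step 3: FluxOR load, compound 10 min, stimulate, read fluorescence.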

Values without a mark were called inactive. Results filed as inconclusive are left out. Calls of active or inactive are those of the source. Unless noted, calls come from the whole dose curve; as a rule, active = well fitted curve in the direction sought with a large enough effect; inconclusive = small, poorly fitted or top-dose-only effect, or another doubt; inactive = no such curve, though single readings can be large; an effect the other way counts as inactive or inconclusive.

Sequence of Thyrotropin receptor (Homo sapiens) (P16473 whole entry, looked up): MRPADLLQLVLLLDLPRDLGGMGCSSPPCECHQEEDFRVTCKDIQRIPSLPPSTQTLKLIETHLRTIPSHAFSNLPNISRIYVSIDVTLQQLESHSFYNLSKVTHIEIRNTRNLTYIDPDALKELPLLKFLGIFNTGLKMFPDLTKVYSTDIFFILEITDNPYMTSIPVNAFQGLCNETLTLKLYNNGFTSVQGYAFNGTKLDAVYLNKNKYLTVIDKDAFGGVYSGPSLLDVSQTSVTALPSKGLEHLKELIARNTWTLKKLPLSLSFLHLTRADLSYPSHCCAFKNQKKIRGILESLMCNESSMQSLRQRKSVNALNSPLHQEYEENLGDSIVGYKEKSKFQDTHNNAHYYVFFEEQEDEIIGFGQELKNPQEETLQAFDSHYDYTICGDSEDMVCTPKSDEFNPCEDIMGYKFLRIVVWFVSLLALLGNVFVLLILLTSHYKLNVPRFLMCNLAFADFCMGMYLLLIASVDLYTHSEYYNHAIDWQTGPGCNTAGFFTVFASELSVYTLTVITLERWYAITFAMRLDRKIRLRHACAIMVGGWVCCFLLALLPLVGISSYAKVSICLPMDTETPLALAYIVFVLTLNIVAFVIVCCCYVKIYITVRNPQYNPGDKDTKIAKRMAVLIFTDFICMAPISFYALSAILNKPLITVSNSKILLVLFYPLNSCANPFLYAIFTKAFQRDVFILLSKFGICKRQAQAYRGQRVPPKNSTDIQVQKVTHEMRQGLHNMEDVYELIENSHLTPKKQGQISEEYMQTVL
Sequence of Transient receptor potential cation channel subfamily V member 1 (Homo sapiens) (Q8NER1 whole entry, looked up): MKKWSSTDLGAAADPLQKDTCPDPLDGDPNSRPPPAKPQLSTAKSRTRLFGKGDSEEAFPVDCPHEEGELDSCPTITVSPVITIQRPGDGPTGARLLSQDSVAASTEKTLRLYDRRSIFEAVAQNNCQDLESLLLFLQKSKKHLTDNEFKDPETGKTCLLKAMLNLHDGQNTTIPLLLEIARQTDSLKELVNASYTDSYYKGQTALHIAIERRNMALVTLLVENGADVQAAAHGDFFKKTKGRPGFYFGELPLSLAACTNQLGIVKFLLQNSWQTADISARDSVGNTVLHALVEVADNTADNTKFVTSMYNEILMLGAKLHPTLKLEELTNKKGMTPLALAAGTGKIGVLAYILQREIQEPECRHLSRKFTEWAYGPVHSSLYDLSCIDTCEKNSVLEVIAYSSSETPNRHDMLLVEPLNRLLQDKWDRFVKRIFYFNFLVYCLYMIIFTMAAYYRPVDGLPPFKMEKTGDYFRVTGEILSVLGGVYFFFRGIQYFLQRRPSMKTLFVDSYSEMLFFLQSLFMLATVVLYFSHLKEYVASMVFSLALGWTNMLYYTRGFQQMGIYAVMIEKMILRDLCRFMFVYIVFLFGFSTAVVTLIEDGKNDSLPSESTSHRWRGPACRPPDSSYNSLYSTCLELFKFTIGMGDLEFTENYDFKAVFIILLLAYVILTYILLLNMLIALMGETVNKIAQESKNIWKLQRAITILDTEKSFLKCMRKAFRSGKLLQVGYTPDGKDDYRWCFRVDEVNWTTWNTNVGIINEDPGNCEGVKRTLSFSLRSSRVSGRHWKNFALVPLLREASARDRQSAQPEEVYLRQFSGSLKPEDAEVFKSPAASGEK
Sequence of DNA repair nuclease/redox regulator APEX1 (Homo sapiens) (P27695 whole entry, looked up): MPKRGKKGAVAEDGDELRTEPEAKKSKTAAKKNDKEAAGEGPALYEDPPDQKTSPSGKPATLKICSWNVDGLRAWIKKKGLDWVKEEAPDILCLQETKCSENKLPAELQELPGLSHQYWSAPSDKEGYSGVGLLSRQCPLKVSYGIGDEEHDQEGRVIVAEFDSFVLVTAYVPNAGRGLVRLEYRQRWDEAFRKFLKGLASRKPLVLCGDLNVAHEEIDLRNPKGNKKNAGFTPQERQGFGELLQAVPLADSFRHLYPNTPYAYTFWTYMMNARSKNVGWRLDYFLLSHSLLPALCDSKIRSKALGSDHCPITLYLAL
Sequence of Thyrotropin-releasing hormone receptor (Homo sapiens) (P34981 whole entry, looked up): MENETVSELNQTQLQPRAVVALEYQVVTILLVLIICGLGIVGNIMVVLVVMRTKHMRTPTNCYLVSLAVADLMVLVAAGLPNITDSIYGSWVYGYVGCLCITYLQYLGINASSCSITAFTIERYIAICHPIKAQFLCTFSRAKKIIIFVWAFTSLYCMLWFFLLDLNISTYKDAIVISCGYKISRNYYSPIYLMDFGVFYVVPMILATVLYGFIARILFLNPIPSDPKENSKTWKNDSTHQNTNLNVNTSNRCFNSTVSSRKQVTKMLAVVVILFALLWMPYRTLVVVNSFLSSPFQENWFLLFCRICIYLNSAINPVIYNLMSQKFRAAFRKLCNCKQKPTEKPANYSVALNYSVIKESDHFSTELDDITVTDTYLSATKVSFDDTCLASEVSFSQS
Sequence of Galactokinase (Homo sapiens) (P51570 whole entry, looked up): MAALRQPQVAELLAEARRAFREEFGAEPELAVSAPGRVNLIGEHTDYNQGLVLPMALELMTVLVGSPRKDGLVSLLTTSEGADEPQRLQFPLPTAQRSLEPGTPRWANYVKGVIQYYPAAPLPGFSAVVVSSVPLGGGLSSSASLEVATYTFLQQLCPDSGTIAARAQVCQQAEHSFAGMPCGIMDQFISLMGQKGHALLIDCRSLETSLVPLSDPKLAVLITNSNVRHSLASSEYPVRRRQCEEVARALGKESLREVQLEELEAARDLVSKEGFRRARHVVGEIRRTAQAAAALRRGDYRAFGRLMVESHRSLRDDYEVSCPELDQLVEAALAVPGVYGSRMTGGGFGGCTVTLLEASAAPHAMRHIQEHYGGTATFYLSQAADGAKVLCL
Sequence of M-phase phosphoprotein 8 (Homo sapiens) (Q99549 whole entry, looked up): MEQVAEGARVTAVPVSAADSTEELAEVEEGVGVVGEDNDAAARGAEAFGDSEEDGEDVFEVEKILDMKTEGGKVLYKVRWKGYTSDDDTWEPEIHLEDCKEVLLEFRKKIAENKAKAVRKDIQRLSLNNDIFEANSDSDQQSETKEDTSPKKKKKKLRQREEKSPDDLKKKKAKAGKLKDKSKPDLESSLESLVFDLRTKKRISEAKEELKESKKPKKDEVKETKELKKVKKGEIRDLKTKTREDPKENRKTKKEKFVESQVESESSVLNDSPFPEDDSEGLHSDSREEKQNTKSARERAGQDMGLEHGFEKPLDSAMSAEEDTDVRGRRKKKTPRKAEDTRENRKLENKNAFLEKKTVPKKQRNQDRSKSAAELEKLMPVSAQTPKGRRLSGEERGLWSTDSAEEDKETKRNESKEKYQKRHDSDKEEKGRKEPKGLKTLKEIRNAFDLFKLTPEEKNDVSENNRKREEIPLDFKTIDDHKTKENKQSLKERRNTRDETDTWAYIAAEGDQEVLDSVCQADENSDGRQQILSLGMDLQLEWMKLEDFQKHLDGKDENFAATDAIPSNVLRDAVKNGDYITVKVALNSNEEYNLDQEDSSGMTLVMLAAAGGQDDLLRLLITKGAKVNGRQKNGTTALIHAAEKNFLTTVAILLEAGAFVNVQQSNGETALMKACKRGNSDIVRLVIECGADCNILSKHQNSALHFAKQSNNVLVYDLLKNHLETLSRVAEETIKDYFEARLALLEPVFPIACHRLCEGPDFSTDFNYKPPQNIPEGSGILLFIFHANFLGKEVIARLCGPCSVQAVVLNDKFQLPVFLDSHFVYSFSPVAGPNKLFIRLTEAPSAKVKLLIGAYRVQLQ
Sequence of ATP-dependent DNA helicase Q1 (Homo sapiens) (P46063 whole entry, looked up): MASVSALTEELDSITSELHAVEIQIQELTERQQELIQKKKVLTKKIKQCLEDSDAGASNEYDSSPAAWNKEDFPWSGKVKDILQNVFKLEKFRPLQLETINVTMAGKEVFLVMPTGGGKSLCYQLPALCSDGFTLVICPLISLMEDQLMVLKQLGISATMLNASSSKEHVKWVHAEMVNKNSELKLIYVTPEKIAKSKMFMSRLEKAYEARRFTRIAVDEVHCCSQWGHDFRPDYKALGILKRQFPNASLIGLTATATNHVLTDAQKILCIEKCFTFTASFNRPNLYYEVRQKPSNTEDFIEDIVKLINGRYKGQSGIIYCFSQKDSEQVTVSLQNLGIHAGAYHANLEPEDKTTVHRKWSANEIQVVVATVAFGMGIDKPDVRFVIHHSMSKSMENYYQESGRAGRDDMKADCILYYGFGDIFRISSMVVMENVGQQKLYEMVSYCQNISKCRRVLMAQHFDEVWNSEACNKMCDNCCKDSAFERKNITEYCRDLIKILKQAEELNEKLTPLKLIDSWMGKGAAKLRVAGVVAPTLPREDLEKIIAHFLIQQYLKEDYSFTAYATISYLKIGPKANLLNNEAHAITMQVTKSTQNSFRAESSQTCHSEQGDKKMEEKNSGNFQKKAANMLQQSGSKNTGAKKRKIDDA
Sequence of Ferritin light chain (Equus caballus) (P02791 2-175 limits assumed): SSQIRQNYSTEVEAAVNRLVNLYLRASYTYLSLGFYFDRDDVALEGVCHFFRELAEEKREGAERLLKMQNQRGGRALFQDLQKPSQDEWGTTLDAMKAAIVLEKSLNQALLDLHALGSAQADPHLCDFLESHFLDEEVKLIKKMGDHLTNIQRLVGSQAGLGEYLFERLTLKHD

Consider `N#CC(Cc1ccc(O)c(O)c1)C(=O)N1CCc2ccccc21` (centres undefined), for which the Potency result in [1], in test [3] and in test [9] was “inactive” in each case. Moreover, the result in test [2], in test [7], in [11], in test [12] and in test [14] was inactive. Also, the Potency in [4] is 7.08 µM (active); in test [5] it was 3.55 µM (active); in test [6], 3.55 µM (active); in test [8], 25.1 µM (active); in test [10], 17.8 µM (active). The activation in test [13] is 3.94%.

Consider `Oc1ccc(/C(Cc2ccccn2)=N\Nc2ccccc2)c(O)c1`, for which the Potency result in [15] is “inactive”.

For the compound `Nc1nc(Cl)nc2c1ncn2[C@@H]1O[C@H](COP(=O)(O)OP(=O)(O)OP(=O)(O)O)[C@H](O)[C@H]1O`, the Potency result in [1], in test [16], in test [5], in test [17], in [18] and in test [6] was “inactive” in each case. Further, the Potency entry in test [19], in [21], in test [22], in test [10], in [23] and in test [24] was “inactive” throughout. In addition, the compound was classed as inactive in [2], in test [20], in test [7], in test [11], in test [12] and in test [14]. In addition, in [13], the activation was 6.94%.
